Inconclusive results are not listed. Active and inactive are the calls of the source. Rule for the calls, unless noted: active = hit-call score of the fitted dose curve at least 0.9, where 1 is the maximum; inactive = score below 0.9.

Test [1] can be described thus: ATG_M_06_CIS: Attagene CIS-FACTORIAL HepG2 Assay for M06 Transcription Factor (Internal Marker) (AID 2282950). The note with it: HepG2 Attagene CIS-FACTORIAL M06 internal marker reporter; actives raise or lower the signal. The method, boiled down:
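Measured 24 h post-dosing in transiently transfected HepG2 cells, this internal-marker endpoint reports reporter mRNA via RT-PCR with fluorescent primer extension and capillary electrophoresis. DMSO served as negative control and baseline for bidirectional fitting.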

The target of test [2] is Heat shock factor protein 1 (Homo sapiens) (UniProt Q00613). Nature of the test: ATG_HSE_CIS: Attagene CIS-FACTORIAL HepG2 Assay for human Heat Shock Transcription Factor 1 (HSE) (AID 2282953). The note with it: HepG2 HSE cis-reporter, Attagene RNA transcription; actives raise or lower the signal. The method, boiled down: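 Reporter mRNA induction in HepG2 is measured 24 h after dosing, using transiently transfected multiplexed cis-regulated reporter units. Signal comes from capillary electrophoresis of labelled RT-PCR products, with DMSO as negative control.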
Heat shock factor protein 1 (Homo sapiens), sequence (Q00613 whole entry, looked up): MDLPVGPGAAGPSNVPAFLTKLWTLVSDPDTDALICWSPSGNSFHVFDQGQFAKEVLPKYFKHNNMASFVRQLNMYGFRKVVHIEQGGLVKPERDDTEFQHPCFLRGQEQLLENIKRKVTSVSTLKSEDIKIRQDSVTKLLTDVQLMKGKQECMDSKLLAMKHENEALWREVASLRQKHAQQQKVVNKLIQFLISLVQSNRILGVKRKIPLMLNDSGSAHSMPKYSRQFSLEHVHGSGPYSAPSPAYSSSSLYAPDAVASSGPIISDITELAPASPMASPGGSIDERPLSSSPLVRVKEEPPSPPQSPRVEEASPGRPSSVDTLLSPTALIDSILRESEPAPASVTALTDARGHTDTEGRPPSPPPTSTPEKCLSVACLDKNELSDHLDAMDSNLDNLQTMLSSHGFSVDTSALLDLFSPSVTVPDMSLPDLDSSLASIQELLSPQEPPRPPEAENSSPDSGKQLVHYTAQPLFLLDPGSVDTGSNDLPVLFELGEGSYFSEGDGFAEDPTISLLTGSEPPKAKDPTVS

A short description of test [3]: ATG_Sox_CIS: Attagene CIS-FACTORIAL HepG2 Assay for human SRY-box transcription factor (SOX) (AID 2282960). The following applies: HepG2 Attagene cis-factorial SOX reporter, mRNA; actives raise or lower the signal. In outline:
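Measures mRNA induction of a SOX1-associated reporter in HepG2 after 24 h dosing. Fluorescently labelled RT-PCR fragments are separated by capillary electrophoresis, and gain or loss relative to DMSO control is fitted.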

Test [4] is described as follows: ATG_TA_CIS: Attagene CIS-FACTORIAL HepG2 Assay for human TA Basal Promoter (AID 2282964). The following applies: HepG2 Attagene CIS-factorial TA basal promoter reporter; actives raise or lower the signal. The method, boiled down:
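Cis-factorial format in HepG2: reporters report endogenous factors, not chimeric Gal4 fusions. After 24 h treatment, reporter transcripts were measured by RT-PCR-capillary electrophoresis fluorescence, analysed bidirectionally versus DMSO.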

The nature of test [5]: ATG_TCF_b_cat_CIS: Attagene CIS-FACTORIAL HepG2 Assay for human T-Cell-Factor with beta-catenin (TCF/b-cat) (AID 2282965). The following applies: HepG2 TCF/beta-catenin cis-reporter transcription, actives raise or lower the signal. In outline:
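Measured: reporter mRNA in HepG2 transiently transfected with cis-promoter reporter units, 24 h after chemical addition. Fitting was bidirectional, DMSO as negative control.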

A short description of test [6]: ATG_TAL_CIS: Attagene CIS-FACTORIAL HepG2 Assay for human TAL Basal Promoter (AID 2282966).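 Note: background control endpoint measuring basal TAL promoter reporter mRNA not a specific factor.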 The note with it: HepG2 Attagene cis-factorial TAL promoter reporter; actives raise or lower the signal. The method, boiled down: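 Background-control endpoint: basal TAL promoter reporter transcripts in transiently transfected HepG2, measured 24 h after dosing. Read-out by RT-PCR with fluorescent primer extension and capillary electrophoresis; gain or loss of signal fitted relative to DMSO.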

A short description of test [7]: ATG_TGFb_CIS: Attagene CIS-FACTORIAL HepG2 Assay for human Transforming Growth Factor (TGF) (AID 2282967). The following applies: HepG2 Attagene CIS TGFb reporter, mRNA transcription; actives raise or lower the signal. In outline: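 Multiplexed cis-reporter HepG2 system, 24 h treatment; mRNA induction read by fluorescence after RT-PCR and CE; DMSO negative control, bidirectional curve fitting.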

For test [8], the target named is X-box-binding protein 1 (Homo sapiens) (UniProt P17861). As to the kind of experiment: ATG_Xbp1_CIS: Attagene CIS-FACTORIAL HepG2 Assay for human X-box Binding Protein 1 (XBP1) (AID 2282972). The following applies: HepG2 XBP1 cis-element reporter, Attagene multiplex; actives raise or lower the signal. The method, boiled down: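 Human hepatoma HepG2, cis-element reporter system, 24 h treatment; mRNA quantified by RT-PCR/CE fluorescence; fit relative to DMSO.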
X-box-binding protein 1 (Homo sapiens), sequence (P17861 whole entry, looked up): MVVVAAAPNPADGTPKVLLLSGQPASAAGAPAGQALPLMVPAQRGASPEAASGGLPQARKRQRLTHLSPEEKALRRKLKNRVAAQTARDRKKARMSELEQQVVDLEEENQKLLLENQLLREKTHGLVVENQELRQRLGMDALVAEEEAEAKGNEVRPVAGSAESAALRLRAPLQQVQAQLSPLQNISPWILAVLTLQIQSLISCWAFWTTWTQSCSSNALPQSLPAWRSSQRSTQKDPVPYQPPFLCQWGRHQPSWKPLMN

The target of test [9] is Transcriptional activator Myb (Homo sapiens) (UniProt P10242). Nature of the test: ATG_Myb_CIS: Attagene CIS-FACTORIAL HepG2 Assay for human Myeloblastosis (Myb) Proto-Oncogene Transcription Factor (AID 2282986). The following applies: HepG2 Attagene CIS-FACTORIAL Myb reporter transcription; actives raise or lower the signal. In outline:
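Transiently transfected HepG2 cells, treated 24 h. Reporter mRNA quantified by RT-PCR/capillary electrophoresis; bidirectional fit relative to DMSO.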

For test [10], the target named is Nuclear respiratory factor 1 (Homo sapiens) (UniProt Q16656). Nature of the test: ATG_NRF1_CIS: Attagene CIS-FACTORIAL HepG2 Assay for human Nuclear Respiratory Factor 1 (NRF1) Orphan Gene (AID 2282987). The note with it: HepG2 NRF1 cis-element reporter, Attagene multiplex; actives raise or lower the signal. In outline:
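Cells (HepG2, transient MRTU transfection) are exposed to compound for 24 h, then RNA isolated and reporter mRNA amplified and fluorescently labelled. Fragments are separated by capillary electrophoresis; signal change is fitted bidirectionally relative to DMSO.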

The target in test [11] is Myc proto-oncogene protein (Homo sapiens) (UniProt P01106). Nature of the test: ATG_Myc_CIS: Attagene CIS-FACTORIAL HepG2 Assay for human Myelocytomatosis (Myc) Proto-Oncogene Transcription Factor (AID 2282990). The note with it: HepG2, Attagene cis-reporter transcription factor activity; actives raise or lower the signal. In outline: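 Cells of the HepG2 human liver line bear multiple cis-driven reporter transcription units. Reporter mRNA after 24 h exposure is reverse-transcribed, amplified, labelled and resolved by capillary electrophoresis, with gain- or loss-of-signal fitting relative to DMSO.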
Myc proto-oncogene protein (Homo sapiens), sequence (P01106 whole entry, looked up): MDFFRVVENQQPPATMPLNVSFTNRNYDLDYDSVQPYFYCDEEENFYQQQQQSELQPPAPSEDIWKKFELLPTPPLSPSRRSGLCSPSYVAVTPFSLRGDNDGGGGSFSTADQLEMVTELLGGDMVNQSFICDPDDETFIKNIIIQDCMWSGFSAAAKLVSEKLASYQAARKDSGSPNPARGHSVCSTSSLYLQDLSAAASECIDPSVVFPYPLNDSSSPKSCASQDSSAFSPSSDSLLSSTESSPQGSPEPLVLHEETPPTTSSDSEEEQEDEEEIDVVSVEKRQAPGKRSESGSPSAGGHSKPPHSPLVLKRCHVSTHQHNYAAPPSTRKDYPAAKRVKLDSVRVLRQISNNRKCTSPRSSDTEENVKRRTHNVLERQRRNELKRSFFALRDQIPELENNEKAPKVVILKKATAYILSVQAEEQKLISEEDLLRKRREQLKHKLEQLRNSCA

Test [12] in a line: ATG_NRF2_ARE_CIS: Attagene CIS-FACTORIAL HepG2 Assay for human Nuclear Factor Erythroid 2 Related Factor 2 (NFR2) response to Antioxidant Response Elements (ARE) (AID 2282992). The following applies: HepG2 Attagene ARE/NRF2 reporter, transcription factor activity; actives raise or lower the signal. In outline: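 Fluorescence intensity of reporter-specific cDNA fragments, separated by capillary electrophoresis, reflects mRNA induction in transfected HepG2 cells at 24 h. Activity is fitted bidirectionally, DMSO serving as baseline.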

The nature of test [13]: ATG_Oct_MLP_CIS: Attagene CIS-FACTORIAL HepG2 Assay for human Octamer-Binding Transcription Factor (Oct) (AID 2282993). The note with it: HepG2 Attagene cis-factorial Oct reporter, mRNA; actives raise or lower the signal. The method, boiled down:
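After 24 h compound exposure, transfected HepG2 cells were lysed for total RNA; reporter-specific cDNA was PCR-amplified, fluorescently labelled and sized by capillary electrophoresis. Bidirectional curve fitting used DMSO as baseline.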

In test [14] the target is Cellular tumor antigen p53 (Homo sapiens) (UniProt P04637). Nature of the test: ATG_p53_CIS: Attagene CIS-FACTORIAL HepG2 Assay for human p53 Transcription Factor (AID 2282994). The following applies: HepG2 p53 cis-element reporter, Attagene mRNA; actives raise or lower the signal. The method, boiled down:
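Transiently transfected HepG2 (multiple cis reporter transcription units); exposure 24 h; reporter RNA via RT-PCR, 6-FAM extension, 2 h HpaI digest at 37 C, CE detection; DMSO baseline.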

Test [15] deals with Nuclear receptor subfamily 1 group I member 2 (Homo sapiens) (UniProt O75469). As to the kind of experiment: ATG_PXR_TRANS: Attagene TRANS-FACTORIAL HepG2 Assay for human Pregnane X Receptor (PXR) (AID 2283008; active = hit-call score of the fitted dose curve at least 0.9, where 1 is the maximum). The method, boiled down: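 Transient HepG2 transfectants carrying multiplexed reporter transcription units; PXR activity read through a Gal4 chimera. 24 h exposure. RT-PCR/CE fluorescence; upward curve fit referenced to DMSO.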
Nuclear receptor subfamily 1 group I member 2 (Homo sapiens), sequence (O75469 whole entry, looked up, the tested form may be a part): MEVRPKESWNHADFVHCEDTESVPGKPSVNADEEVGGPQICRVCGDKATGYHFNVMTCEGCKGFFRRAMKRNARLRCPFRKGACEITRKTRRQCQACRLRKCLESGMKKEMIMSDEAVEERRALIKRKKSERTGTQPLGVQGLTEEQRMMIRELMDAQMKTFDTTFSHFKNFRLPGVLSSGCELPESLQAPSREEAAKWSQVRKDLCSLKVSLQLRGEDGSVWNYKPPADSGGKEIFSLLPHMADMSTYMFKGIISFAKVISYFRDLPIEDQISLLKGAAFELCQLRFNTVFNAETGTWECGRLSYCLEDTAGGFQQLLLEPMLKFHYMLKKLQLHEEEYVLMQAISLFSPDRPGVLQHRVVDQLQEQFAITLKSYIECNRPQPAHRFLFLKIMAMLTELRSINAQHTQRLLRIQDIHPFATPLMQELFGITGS

Test [16] in a line: ATG_DR4_LXR_CIS: Attagene CIS-FACTORIAL HepG2 Assay for human Liver X Receptor (LXR), DR4 submotif (AID 2282929). The following applies: HepG2 Attagene DR4 cis-reporter, mRNA transcription; actives raise or lower the signal. In outline: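 Fluorescence intensity of labelled reporter cDNA fragments, separated by capillary electrophoresis, gives the signal. HepG2 cells bearing cis-regulated reporter constructs were treated 24 h; activity fitted bidirectionally relative to DMSO negative control.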

Test [17] in a line: ATG_Ets_CIS: Attagene CIS-FACTORIAL HepG2 Assay for human Erythroblast Transformation Specific (ETS) (AID 2282941). The following applies: HepG2 ETS cis-reporter transcription, actives raise or lower the signal. In outline: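 Multiplexed reporter transcript profiling: HepG2, 24 h treatment, total RNA to cDNA, PCR, 6-FAM labelling, HpaI cut, capillary electrophoresis. Gain- or loss-of-signal fitted against DMSO.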

Test [18] concerns the target Hypoxia-inducible factor 1-alpha (Homo sapiens) (UniProt Q16665). Nature of the test: ATG_HIF1a_CIS: Attagene CIS-FACTORIAL HepG2 Assay for human Hypoxia Inducible Factor 1 (HIF1A) (AID 2282951). The following applies: HepG2 Attagene cis-factorial HIF1a reporter transcription; actives raise or lower the signal. The method, boiled down: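 Fluorescence intensity of capillary-separated, 6-FAM-labelled reporter amplicons gives mRNA induction in HepG2 cells carrying transfected cis-promoter reporter units; cells exposed 24 h, responses fitted up or down from DMSO.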

Test [19] deals with Hepatocyte nuclear factor 6 (Homo sapiens) (UniProt Q9UBC0). Nature of the test: ATG_HNF6_CIS: Attagene CIS-FACTORIAL HepG2 Assay for human Hepatocyte Nuclear Factor 6 (HNF6) (AID 2282952). The note with it: HepG2 Attagene cis-factorial HNF6 reporter transcription; actives raise or lower the signal. The method, boiled down: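 Endogenous factor activity read in transiently transfected HepG2 via promoter-regulated reporter transcripts. RNA harvested 24 h post-dosing, reverse-transcribed, PCR-amplified, FAM-labelled, HpaI-digested and resolved by capillary electrophoresis; fitted in both directions against DMSO.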
Hepatocyte nuclear factor 6 (Homo sapiens), sequence (Q9UBC0 whole entry, looked up): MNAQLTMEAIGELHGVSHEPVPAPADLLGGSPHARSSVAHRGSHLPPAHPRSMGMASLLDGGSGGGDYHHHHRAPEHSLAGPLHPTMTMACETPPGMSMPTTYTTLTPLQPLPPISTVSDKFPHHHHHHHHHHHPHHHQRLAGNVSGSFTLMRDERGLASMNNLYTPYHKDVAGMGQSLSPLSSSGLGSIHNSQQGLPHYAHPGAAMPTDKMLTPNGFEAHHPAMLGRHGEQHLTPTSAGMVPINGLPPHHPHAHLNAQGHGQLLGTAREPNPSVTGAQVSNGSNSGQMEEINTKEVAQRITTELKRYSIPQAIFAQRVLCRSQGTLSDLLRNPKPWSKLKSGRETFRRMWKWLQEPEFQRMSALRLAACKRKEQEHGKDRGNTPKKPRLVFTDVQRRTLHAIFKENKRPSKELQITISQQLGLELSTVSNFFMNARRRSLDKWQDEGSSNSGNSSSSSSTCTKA

Test [20] can be described thus: ATG_XTT_Cytotoxicity: Cytotoxicity Assessment in the Attagene TRANS-FACTORIAL HepG2 Assay (AID 2283584; active = hit-call score of the fitted dose curve at least 0.9, where 1 is the maximum). In outline:
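Viability endpoint from XTT after 24 h chemical exposure of reporter-transfected human HepG2 liver cells; signal loss fitted relative to DMSO negative control.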

Hypoxia-inducible factor 1-alpha (Homo sapiens), sequence (Q16665 whole entry, looked up): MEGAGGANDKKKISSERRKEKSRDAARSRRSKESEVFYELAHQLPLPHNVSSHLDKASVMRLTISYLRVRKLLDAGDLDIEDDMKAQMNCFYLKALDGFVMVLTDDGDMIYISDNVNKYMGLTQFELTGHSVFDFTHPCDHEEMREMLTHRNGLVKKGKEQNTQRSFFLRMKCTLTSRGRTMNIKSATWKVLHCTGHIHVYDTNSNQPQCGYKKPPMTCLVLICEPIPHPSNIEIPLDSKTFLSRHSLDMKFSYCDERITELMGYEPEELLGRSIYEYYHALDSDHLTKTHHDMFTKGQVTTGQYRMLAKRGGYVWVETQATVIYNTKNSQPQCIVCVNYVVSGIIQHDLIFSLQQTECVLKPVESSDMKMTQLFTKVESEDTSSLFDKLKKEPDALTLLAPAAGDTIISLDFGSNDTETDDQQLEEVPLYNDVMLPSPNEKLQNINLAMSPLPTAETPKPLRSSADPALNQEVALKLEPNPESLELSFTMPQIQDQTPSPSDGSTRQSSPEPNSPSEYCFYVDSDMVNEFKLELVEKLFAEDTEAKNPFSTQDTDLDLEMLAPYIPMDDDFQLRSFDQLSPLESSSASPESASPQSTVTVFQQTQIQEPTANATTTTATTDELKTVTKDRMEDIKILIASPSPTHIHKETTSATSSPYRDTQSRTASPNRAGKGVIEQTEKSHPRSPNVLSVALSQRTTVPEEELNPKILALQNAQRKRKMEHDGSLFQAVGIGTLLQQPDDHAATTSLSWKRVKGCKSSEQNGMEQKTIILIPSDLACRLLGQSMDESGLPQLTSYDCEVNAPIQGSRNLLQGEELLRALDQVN
Nuclear respiratory factor 1 (Homo sapiens), sequence (Q16656 whole entry, looked up, the tested form may be a part): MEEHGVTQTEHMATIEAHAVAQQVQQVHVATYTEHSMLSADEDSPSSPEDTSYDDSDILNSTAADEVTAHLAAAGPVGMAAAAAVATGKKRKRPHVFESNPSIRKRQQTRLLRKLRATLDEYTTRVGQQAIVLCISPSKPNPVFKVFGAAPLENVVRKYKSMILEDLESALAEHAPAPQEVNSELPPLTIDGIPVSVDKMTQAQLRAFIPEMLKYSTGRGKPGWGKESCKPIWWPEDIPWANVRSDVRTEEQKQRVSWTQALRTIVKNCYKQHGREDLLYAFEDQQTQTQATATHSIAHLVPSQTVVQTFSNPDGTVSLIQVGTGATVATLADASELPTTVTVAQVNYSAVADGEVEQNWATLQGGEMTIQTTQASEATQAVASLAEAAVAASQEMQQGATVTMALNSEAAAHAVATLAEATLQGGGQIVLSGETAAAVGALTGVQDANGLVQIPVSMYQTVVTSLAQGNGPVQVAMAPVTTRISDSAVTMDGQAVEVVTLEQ
Cellular tumor antigen p53 (Homo sapiens), sequence (P04637 whole entry, looked up): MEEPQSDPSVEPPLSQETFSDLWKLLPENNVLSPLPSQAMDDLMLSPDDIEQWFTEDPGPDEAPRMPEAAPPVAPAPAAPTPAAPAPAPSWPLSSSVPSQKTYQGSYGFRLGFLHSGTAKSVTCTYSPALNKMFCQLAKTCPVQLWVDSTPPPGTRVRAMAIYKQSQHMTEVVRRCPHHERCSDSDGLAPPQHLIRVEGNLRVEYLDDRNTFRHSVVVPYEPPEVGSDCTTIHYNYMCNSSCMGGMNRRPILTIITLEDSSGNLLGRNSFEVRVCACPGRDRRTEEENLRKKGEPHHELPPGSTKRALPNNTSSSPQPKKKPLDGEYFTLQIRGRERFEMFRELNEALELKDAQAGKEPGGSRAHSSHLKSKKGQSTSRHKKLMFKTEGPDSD
Transcriptional activator Myb (Homo sapiens), sequence (P10242 whole entry, looked up): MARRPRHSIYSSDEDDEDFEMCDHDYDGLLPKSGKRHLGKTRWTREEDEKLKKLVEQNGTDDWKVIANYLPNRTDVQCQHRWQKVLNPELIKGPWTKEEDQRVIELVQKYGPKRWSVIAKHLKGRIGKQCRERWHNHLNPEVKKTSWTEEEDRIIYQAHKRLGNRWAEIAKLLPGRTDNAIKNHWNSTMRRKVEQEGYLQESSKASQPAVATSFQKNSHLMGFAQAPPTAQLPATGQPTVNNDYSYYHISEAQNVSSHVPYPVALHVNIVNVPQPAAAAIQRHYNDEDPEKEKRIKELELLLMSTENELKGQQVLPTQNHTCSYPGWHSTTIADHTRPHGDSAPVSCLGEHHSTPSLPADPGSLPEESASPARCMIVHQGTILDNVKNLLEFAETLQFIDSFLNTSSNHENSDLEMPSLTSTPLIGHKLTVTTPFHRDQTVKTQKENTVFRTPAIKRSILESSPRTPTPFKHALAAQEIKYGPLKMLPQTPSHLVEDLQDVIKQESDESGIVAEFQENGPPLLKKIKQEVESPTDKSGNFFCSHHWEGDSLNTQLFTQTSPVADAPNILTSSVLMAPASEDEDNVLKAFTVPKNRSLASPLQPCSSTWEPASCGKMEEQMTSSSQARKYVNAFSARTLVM

For the compound `O=C(C1CCCCC1)N1CC(=O)N2CCc3ccccc3C2C1` (configuration not stated), the compound was called inactive in [1], in test [2], in test [3], in test [4], in test [5] and in test [6]. Also, the outcome in test [7], in [8], in test [9], in [10], in test [11] and in test [12] was inactive. Moreover, the result in test [13] and in [14] was inactive. Also, the AC50 in [15] was 8.4 µM (active).

Regarding `CC/C=C/CCO`, the compound was classed as inactive in test [16], in test [17], in [18], in test [19], in test [2] and in [3]. Also, the result in test [4], in [5], in [6], in test [7], in [8] and in test [9] was inactive. Also, the call in test [10], in test [11], in test [12], in test [13], in [14] and in [15] was inactive. Further, in [20], the result was inactive.

As to `CC[N+](CC)(CC(=O)Nc1c(C)cccc1C)Cc1ccccc1` (tested in a mixture with another compound), the compound was classed as inactive in test [16], in test [1], in test [18], in [19], in [4] and in test [5]. Further, the compound was classed as inactive in test [7], in test [8], in test [9], in [10], in [11] and in [12]. The call in test [13], in test [15] and in test [20] was inactive.

`CCCC[N+]1(C)CCCC1`: the call in [16], in test [17], in test [1], in [18], in test [19] and in [2] was inactive. Further, the outcome in [4], in test [5], in test [6], in test [7], in test [8] and in [9] was inactive. The outcome in test [10], in [11], in test [12], in [13], in [14] and in test [20] was inactive.
